{
  "source": "PubChem BioAssay (NCI)",
  "note": "Compounds without any hit were thinned out: in the full panel of roughly 83,000, 20% have a hit.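 Negative percent growth values reflect cell death: -40 means 40% of the cells present at the start died, and -100 means all died.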 A number with no mark means an inactive call. Active and inactive are the calls of the source. Rule for the calls: active = growth percent below 10; inactive = the rest.",
  "data": [
    {"tested_on": "HL-60(TB) leukemia", "test": "NCI-60 one-dose screen, 48 h (100 = growth as untreated, 0 = no growth, -100 = all killed)", "conditions": "10 µM unless noted", "values": [
      {"compound": "CN1C(=O)N(C)C2Nn3c(s/c(=C\\c4ccccn4)c3=O)=NC21", "note": "(configuration not stated)", "growth": "110%"},
      {"compound": "O=C(CCCCCCNC(=O)C(O)(O)C(F)(F)F)Nc1ncc(-c2ccccc2)s1", "growth": "11.2%"},
      {"compound": "CCNCCOc1ccc(/C(=C(/CC)c2ccc(Cl)cc2)c2ccc(OCCCN(C)C)cc2)cc1", "growth": "-61.5% (active)"},
      {"compound": "IP(CCCCCCCCCCSc1n(Cc2ccc3ccccc3c2)c(-c2ccccc2)c(-c2ccccc2)[n+]1Cc1ccc2ccccc2c1)(c1ccccc1)(c1ccccc1)c1ccccc1", "growth": "-62.5% (active)"},
      {"compound": "CCOC(=O)c1c(NC(=O)c2ccc(C(F)(F)F)cc2)sc2c(CN3CCN(C)CC3)c(O)ccc12", "growth": "-36.8% (active)"},
      {"compound": "C=C(C)[C@@H]1CC[C@]2(COCCCNCCCN)CC[C@]3(C)[C@H](CC[C@@H]4[C@@]5(C)CC[C@H](O)C(C)(C)[C@@H]5CC[C@]43C)[C@@H]12", "growth": "-28.1% (active)"},
      {"compound": "COc1ccc(NC2=CC(=O)C(C)=C(C)C2=O)cc1", "growth": "80.2%"},
      {"compound": "NC(N)=Nc1ccc(Oc2cccc(Nc3ccc(Cl)cc3)c2)cn1", "growth": "-69.4% (active)"},
      {"compound": "Cc1ccc(NC(=O)c2ccc(CN3CCOCC3)c(C(F)(F)F)c2)cc1Oc1ccc(-c2[nH]nc3ncnc(N)c23)cc1", "growth": "80.9%"},
      {"compound": "O=c1[nH]c2ccccc2cc1CSc1ccccc1Nc1nccc(-c2ccc(Cl)cc2)n1", "growth": "102%"},
      {"compound": "Cc1ccc(S(=O)(=O)c2nc(-c3ccc(F)cc3)oc2S(C)(=O)=O)cc1", "growth": "62.4%"},
      {"compound": "CNC(=O)c1cc(Oc2ccc3nc(NC(=O)c4cccc(C(F)(F)F)c4)sc3c2)ccn1", "growth": "143%"}
    ]}
  ]
}
